Active and inactive are the calls of the source. How the source made its calls: active means hit-call score of the fitted dose curve at least 0.9, where 1 is the maximum; inactive means score below 0.9.
Molecular target: Hepatocyte nuclear factor 6 (Homo sapiens) (UniProt Q9UBC0)
Test: ATG_HNF6_CIS: Attagene CIS-FACTORIAL HepG2 Assay for human Hepatocyte Nuclear Factor 6 (HNF6) (AID 2282952)
Conditions: HepG2 Attagene cis-factorial HNF6 reporter transcription; actives raise or lower the signal
Protocol: ATG_CIS is a cell-based, multiplexed-readout assay that uses HepG2, a human liver cell line, with measurements taken at 24 hours after chemical dosing in a 24-well plate.ATG_HNF6_CIS is one of 52 assay component(s) measured or calculated from the ATG_CIS assay. It is designed to make measurements of mRNA induction, a form of inducible reporter, as detected with fluorescence intensity signals by Reverse transcription polymerase chain reaction (RT-PCR) and Capillary electrophoresis technology.Data from the assay component ATG_HNF6_CIS was analyzed into 1 assay endpoint. This assay endpoint, ATG_HNF6_CIS, was analyzed with bidirectional fitting relative to DMSO as the negative control and baseline of activity. Using a type of inducible reporter, measures of mRNA for gain or loss-of-signal activity can be used to understand the reporter gene at the transcription factor-level as they relate to the gene ONECUT1. Furthermore, this assay endpoint can be referred to as a primary readout, because this assay has produced multiple assay endpoints where this one serves a reporter gene function. To generalize the intended target to other relatable targets, this assay endpoint is annotated to the dna binding intended target family, where the subfamily is homeobox protein.
Human liver HepG2 cells are transiently transfected with multiple reporter transcription units (MRTUs) in 6-well plates using FuGene 6 reagent (Roche; 3 ml FuGene/1 mg DNA). The MRTU constructs are regulated by a cis-regulating element (promoter). […] A major difference between the CIS and TRANS system is that in CIS activities of endogenous TFs are measured, whereas the TRANS assay evaluates changes in activities of exogenous, chimeric NR-Gal4 proteins. […] At the end of 24 hour incubation, total RNA was isolated using TriZol reagent (Invitrogen). The isolated RNA is then reverse-transcribed using oligo(dT) primer and Mo-MLV reverse transcriptase (Invitrogen) with DNAse I (Ambion) treatment for 30 min. The one-tenth of the produced cDNA was amplified by PCR using Taq DNA polymerase (Invitrogen) and two reporter sequence-specific primers. The PCR products were fluorescently labeled by primer extension with 6-arboxyfluorescein (6-FAM) 5'-labeled reporter sequence-specific primer (2 min at 95 C, 20 s at 68 C and 10 min at 72 C) and these products were digested with 5U of HpaI (New England Biolabs) for 2h at 37 C. The fragments were purified using Qiaquick PCR columns (Qiagen), analyzed on an ABI 3130xL genetic analyzer (Applied Biosystems) with peak positions identified by using a set of X-rhodamine (ROX)-labeled MapMarker1000 molecular weight standards (BioVentures). The raw capillary electrophoresis data was processed using Attagraph software (Attagene).

Sequence of Hepatocyte nuclear factor 6 (Homo sapiens) (Q9UBC0 whole entry, looked up): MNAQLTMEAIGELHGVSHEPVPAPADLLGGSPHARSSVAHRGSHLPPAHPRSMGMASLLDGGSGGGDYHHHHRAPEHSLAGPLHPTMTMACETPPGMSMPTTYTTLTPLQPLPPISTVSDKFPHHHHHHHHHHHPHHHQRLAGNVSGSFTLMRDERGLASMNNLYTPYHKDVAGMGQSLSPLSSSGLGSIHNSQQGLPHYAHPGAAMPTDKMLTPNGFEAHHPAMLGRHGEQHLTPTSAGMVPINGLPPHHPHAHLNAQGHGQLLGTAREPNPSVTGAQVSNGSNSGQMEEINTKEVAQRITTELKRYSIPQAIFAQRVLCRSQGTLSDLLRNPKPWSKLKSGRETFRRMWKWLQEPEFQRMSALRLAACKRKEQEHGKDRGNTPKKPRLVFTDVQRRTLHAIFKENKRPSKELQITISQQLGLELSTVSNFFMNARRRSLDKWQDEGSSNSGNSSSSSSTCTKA

Question: Which outcome does the source give for `COCCOC(=O)c1ccccc1C(=O)OCCOC` here?
Answer: inactive

Question: `CCCCCCCCCCCCCCN(CCO)CCO` was tested. Which outcome did it give?
Answer: inactive

Question: How did the outcome turn out when `CCCOCCO` was run?
Answer: inactive

Question: Which outcome does the source give for `O=C(O)c1cccnc1C(=O)O` here?
Answer: inactive

Question: Which outcome does the source give for `CCCCCCC(O)CCCCCCCCCCC(=O)O` (stereo not given) here?
Answer: inactive

Question: For `CCOC(=O)c1ccc(N)cc1`, which outcome is on record?
Answer: inactive

Question: How did the outcome turn out when `CC=Cc1ccc(OCC)c(O)c1` was run?
Answer: inactive

Question: How did the outcome turn out when `O=CCc1ccccc1` was run?
Answer: inactive

Question: How did the outcome turn out when `CCC(=O)O[C@@H]1C[C@H]2CC[C@]1(C)C2(C)C` was run?
Answer: inactive

Question: Which outcome does the source give for `Cc1ccc(-c2ccccc2)cc1` here?
Answer: inactive

Question: `C=C(C#N)C(=O)OCC` was tested. Which outcome did it give?
Answer: inactive

Question: `Cc1occc(=O)c1OC(=O)C(C)C` was tested. Which outcome did it give?
Answer: inactive

Question: With `COC(CC(C)CCCC(C)(C)O)OC` (stereo not given) as the molecule, how does the outcome read?
Answer: inactive

Question: With `OCc1cccc(Oc2ccccc2)c1` as the molecule, how does the outcome read?
Answer: inactive

Question: With `CSc1c(Cl)c(Cl)c(Cl)c(Cl)c1Cl` as the molecule, how does the outcome read?
Answer: inactive

Question: With `CCCCCC(C=O)=Cc1ccccc1` as the molecule, how does the outcome read?
Answer: inactive

Question: With `C=CC(=O)OCCC#N` as the molecule, how does the outcome read?
Answer: inactive

Question: `COc1ccc(COC(C)=O)cc1` was tested. Which outcome did it give?
Answer: inactive

Question: Which outcome does the source give for `CCc1ccc(O)c(OC)c1` here?
Answer: inactive

Question: How did the outcome turn out when `C=CCOC(=O)CCCCCC` was run?
Answer: inactive

Question: For `CN(c1nccc(=O)[nH]1)C1CCN(c2nc3ccccc3n2Cc2ccc(F)cc2)CC1`, which outcome is on record?
Answer: inactive

Question: Which outcome does the source give for `Cc1ccc(S(=O)(=O)Oc2ccc(N=Nc3ccc(-c4ccc(N=Nc5c(O)ccc6cc(S(=O)(=O)O)cc(S(=O)(=O)O)c56)c(C)c4)cc3C)cc2)cc1` here?
Answer: inactive

Question: For `CCCCCCCC/C=C\CCCCCCCC(=O)OCC`, which outcome is on record?
Answer: inactive

Question: How did the outcome turn out when `C=C(CC(=O)O)C(=O)O` was run?
Answer: inactive

Question: How did the outcome turn out when `COC(=O)c1ccc(C)cc1C1=NC(C)(C(C)C)C(=O)N1` (stereo not given) (tested in a mixture with another compound) was run?
Answer: inactive

Question: With `Cc1ccc(S(N)(=O)=O)cc1` as the molecule, how does the outcome read?
Answer: inactive

Question: With `CC(C)CCCCCCc1ccc(OCCOCCO)cc1` as the molecule, how does the outcome read?
Answer: inactive

Question: Which outcome does the source give for `CCCCCCCC(=O)OCC(O)CO` (stereo not given) here?
Answer: inactive

Question: For `Cc1c(OCC(F)(F)F)ccnc1CS(=O)c1nc2ccccc2[nH]1` (stereo not given), which outcome is on record?
Answer: inactive

Question: For `CCCCOCC`, which outcome is on record?
Answer: inactive

Question: How did the outcome turn out when `c1ccc(CCc2ccccc2)cc1` was run?
Answer: inactive

Question: How did the outcome turn out when `CCCCCCC(=O)c1ccccc1` was run?
Answer: inactive

Question: With `COc1ccc(CCC(C)=O)cc1` as the molecule, how does the outcome read?
Answer: inactive

Question: `CCC1(C)NC(=O)NC1=O` (stereo not given) was tested. Which outcome did it give?
Answer: inactive

Question: How did the outcome turn out when `CC(C)(N=C=O)c1cccc(C(C)(C)N=C=O)c1` was run?
Answer: inactive

Question: Which outcome does the source give for `C[N+](C)(C)CCCCCC[N+](C)(C)C` here?
Answer: inactive

Question: How did the outcome turn out when `Clc1ccc(C(c2ccccc2Cl)C(Cl)Cl)cc1` (stereo not given) was run?
Answer: inactive

Question: How did the outcome turn out when `CCCCCCOC(=O)CCC` was run?
Answer: inactive

Question: For `CC(O)C1CCCCC1` (stereo not given), which outcome is on record?
Answer: inactive

Question: How did the outcome turn out when `CCOC(=O)COC(=O)c1cc(Oc2ccc(C(F)(F)F)cc2Cl)ccc1[N+](=O)[O-]` was run?
Answer: inactive

Reference: PubChem BioAssay (EPA / NIEHS)
